Reference: PubChem BioAssay AID1362 (SRMLSC, 2008)
Among all 190,000 compounds or so, about 4,000 (2.1%) were called active. Rule as the data show it: active = inhibition above about 58%; inactive = the rest, inconclusive results apart; tested in S. cerevisiae. Many of the other results were omitted from the sample, so actives are more common in it than they were.

Assay: growth inhibition of WT strain, primary screen, mitochondrial fusion inhibitor project, WT and mutant strains, chemical genetic (AID 1362)
Conditions: mitochondrial fusion phenotypic screen, at 10 µM
[1] = WT strain, growth inhibition, stronger effect = higher value

| Structure (SMILES) | inhibition [1] | inhibition (mutant strain inhibition) [%] |
| --- | --- | --- |
| C/C(=N/NC(=O)c1ccc(Br)o1)c1ccc(C)o1 | -7.01% (inactive) | -8.07 |
| CC(CC(=O)O)C(=O)c1ccc(Cl)c([N+](=O)[O-])c1 (stereo not given) | -16.5% (inactive) | -4.59 |
| Cc1ccc(N(CC(=O)Nc2cccc(N(C)S(C)(=O)=O)c2)S(C)(=O)=O)cc1 | 0.56% (inactive) | -23 |
| Cc1ccc(Cn2c(NC(=O)c3ccco3)nc3ccccc32)cc1 | 92.4% (active) | -2.81 |
| Cc1ccc(Nc2nnc(SCC(=O)c3cc4ccccc4o3)s2)cc1C | 0.56% (inactive) | 20.2 |
| CCC(C)(C)c1ccc(Oc2ccc(NC(=O)COC(=O)C3=COCCO3)cc2)cc1 | 60.5% (active) | 33.7 |
| Nc1cc(C(F)(F)F)ccc1N1CCOCC1 | -6.55% (inactive) | -2.84 |
| Cc1c(NC(=S)NCc2ccc(F)cc2)cccc1[N+](=O)[O-] | 5.62% (inactive) | 3.03 |
| Cc1ccc(C(=O)OC2CCCN(C)C2)cc1 (stereo not given) | -13.6% (inactive) | -3.26 |
| CCCCCC(O)c1cccc(OCc2ccc3ccccc3n2)c1 (stereo not given) | 77.5% (active) | 12.2 |
| Clc1ccc(-c2csc(-c3ccncc3)n2)cc1 | 25.2% (inactive) | 28.4 |
| CCCNC(=O)CN(Cc1ccccc1F)S(=O)(=O)c1ccc(C)cc1 | -13.2% (inactive) | -40.4 |
| Cc1cc(C#N)c(SCC(N)=O)nc1-c1ccc(F)cc1 | -8.84% (inactive) | 0.95 |
| CCCOc1ccc(N/C=C/C(=O)C(C)(C)C)cc1 | -11.3% (inactive) | -8.28 |
| COc1ccc(NC(=S)Nc2ccc(S(N)(=O)=O)cc2)c(C)c1 | 13.8% (inactive) | 6.64 |
| O=c1cnnc(Nc2ccccc2F)[nH]1 | -19.8% (inactive) | -21.4 |
| Cc1cc(C)c(OCCN2CC(C)OC(C)C2)c(Br)c1 (stereo not given) | 21.8% (inactive) | 42.5 |
| CC(C)(C)NC(=O)NC(=O)COC(=O)Cc1c(F)cccc1Cl | -15.4% (inactive) | 1.6 |
| Cc1ccccc1C(=O)OC1OC(=O)C(Cl)=C1Nc1ccccc1 (stereo not given) | 31% (inactive) | 3.24 |
| CCC1CCCCN1S(=O)(=O)Cc1ccccc1Cl (stereo not given) | 0.45% (inactive) | 1.41 |
